# Measured values taken from PubChem BioAssay (NCI).
# About 83,000 compounds went through this panel and 20% of them were active in at least one assay; those are over-represented in the sample as a whole.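 Assay: single dose, 48 h. Readout: percent growth (0 = no net growth; negative = cell death). Active: <10.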 A number with no mark means an inactive call. Active and inactive are the calls of the source.
# Experiments:
# Assay in all cases: NCI-60 one-dose screen, 48 h (100 = growth as untreated, 0 = no growth, -100 = all killed)
# Conditions in all cases: 10 µM unless noted
# NCI-H23 lung = system: NCI-H23 lung
# NCI-H226 lung = system: NCI-H226 lung
# NCI-H322M lung = system: NCI-H322M lung
# HOP-62 NSCLC = system: HOP-62 NSCLC
# NCI-H460 lung = system: NCI-H460 lung
# NCI-H522 lung = system: NCI-H522 lung
# A549/ATCC NSCLC = system: A549/ATCC NSCLC
# 786-0 renal = system: 786-0 renal
# COLO 205 colon = system: COLO 205 colon
# K-562 leukemia = system: K-562 leukemia
# MALME-3M melanoma = system: MALME-3M melanoma
# MDA-MB-231 breast = system: MDA-MB-231 breast
# SF-295 CNS = system: SF-295 CNS
# SF-539 CNS = system: SF-539 CNS
# UACC-257 melanoma = system: UACC-257 melanoma
# M14 melanoma = system: M14 melanoma
# HCT-15 colon = system: HCT-15 colon
# DU-145 prostate = system: DU-145 prostate
# RXF 393 renal = system: RXF 393 renal
# SF-268 CNS = system: SF-268 CNS
Compound,growth (NCI-H23 lung),growth (NCI-H226 lung),growth (NCI-H322M lung),growth (HOP-62 NSCLC),growth (NCI-H460 lung),growth (NCI-H522 lung),growth (A549/ATCC NSCLC),growth (786-0 renal),growth (COLO 205 colon) [%],growth (K-562 leukemia),growth (MALME-3M melanoma),growth (MDA-MB-231 breast),growth (SF-295 CNS),growth (SF-539 CNS),growth (UACC-257 melanoma) [%],growth (M14 melanoma),growth (HCT-15 colon),growth (DU-145 prostate),growth (RXF 393 renal),growth (SF-268 CNS)
CC12CCCCC1C(C(N)=O)C(=O)O2 (centres undefined),101%,118%,104%,109%,110%,108%,106%,101%,112,102%,120%,101%,109%,112%,107,104%,106%,–,–,–
Cc1ccc(NC(=O)COC(=O)c2ccc(S(=O)(=O)N3CCCCCC3)cc2)cc1,107%,90.8%,131%,96.4%,106%,96%,97.2%,103%,–,103%,127%,101%,88.9%,105%,94.3,126%,105%,108%,88.9%,94.6%
Cc1nn(-c2ccc(Cl)cc2)c2nc3c(nc12)C(=O)c1ccccc1-3,61.7%,32.5%,63.1%,51.7%,12.6%,60.7%,55.8%,56.8%,95.2,–,84.7%,52.7%,36.4%,–,91.5,70.5%,98.5%,77.8%,45.4%,72.4%
S=C(c1ccccc1)N1CCN(c2cccc(Cl)c2)CC1,101%,99.3%,104%,102%,111%,87.5%,87.8%,107%,100,54.8%,97.4%,105%,82.9%,105%,103,113%,105%,–,108%,–
O=C1CN(CO)C(=O)CN1CO,103%,113%,100%,106%,104%,98.9%,103%,105%,116,–,103%,108%,101%,115%,99.8,104%,106%,114%,–,105%
N#Cc1c(N2CCOCC2)nc2sc3cc(Cl)ccc3n2c1=N,88.2%,88.3%,117%,90.2%,91.4%,93.7%,102%,95.3%,–,106%,117%,75.9%,118%,97.3%,103,111%,102%,110%,72.7%,94.4%
Oc1ccccc1/C=N\Nc1ccccc1,87.5%,39.4%,59.9%,65.6%,30.9%,10.5%,36.8%,43.3%,115,–,95%,26.7%,19.9%,3.41% (active),95.7,39.4%,25.6%,58.5%,–,61.8%
O=C1c2ccccc2-c2c1nc1ccccc1[n+]2[O-],102%,106%,97%,102%,102%,93.1%,108%,103%,111,–,90.2%,108%,108%,101%,107,97.9%,101%,108%,–,98.2%
NC(N)=N/N=C(/c1ccccc1)c1ccc(Cl)cc1,83.9%,88.8%,57.7%,85%,52.3%,59.5%,68.3%,69.1%,–,42.5%,115%,105%,–,93.3%,38.4,59.6%,56.6%,83%,94.9%,62.2%
O=C(/C(=C/c1ccc([N+](=O)[O-])cc1)c1ccccc1)c1ccccc1,67.1%,56.6%,74.3%,88.9%,65.6%,31.4%,48.7%,65.3%,–,3.83% (active),–,53.6%,67.5%,83%,41.1,51.6%,14.6%,23.4%,–,27.8%
COC(=O)[C@]12CC[C@@H](C)[C@H](C)[C@@H]1C1=CC[C@@H]3[C@@]4(C)C[C@@H](OC(=O)c5ccco5)[C@H](O)[C@@](C)(CO)[C@@H]4[C@H](O)C[C@@]3(C)[C@]1(C)CC2,-84.1% (active),-53.4% (active),-93.8% (active),-88.3% (active),-84.7% (active),-83.3% (active),-92.7% (active),-77.8% (active),–,-100% (active),-73.4% (active),-65.7% (active),-98.3% (active),-90.1% (active),–,-59.5% (active),-95.7% (active),-100% (active),-79% (active),-79.6% (active)
CSc1nc2c(c(=O)n1C)C(c1ccccc1)C1=C(N2)/C(=C/c2ccccc2)CCC1 (centres undefined),54.8%,74.1%,86%,94.3%,54.3%,24.5%,86.2%,54.6%,–,–,70.4%,53.5%,7.45% (active),63.4%,52.2,65.9%,58.9%,72.2%,36.9%,62.6%
Cc1nc(N)[nH]c(=O)c1C,97.4%,97%,96.6%,103%,106%,102%,103%,103%,–,86.9%,156%,102%,–,107%,87,105%,122%,109%,104%,114%
CCCc1cccc(CCC)c1O,100%,106%,124%,106%,106%,89.9%,98.2%,110%,–,104%,131%,125%,91.4%,118%,93.3,–,107%,120%,121%,109%
C=C(C)[C@@H]1C/C=C(/C=O)CC[C@@H]2O[C@@]2(C)CC/C=C(\C)CC1,116%,98.9%,91%,110%,98.7%,186%,104%,106%,–,136%,–,111%,–,105%,141,115%,105%,112%,104%,112%
CC(=O)c1ccc2c3c(n(C)c2c1)CCCC3,104%,33%,117%,101%,84.9%,95.2%,106%,92.7%,–,–,118%,101%,97.7%,98%,116,108%,105%,98.3%,112%,101%
O=C1C2C3C=CC(O3)C2C(=O)N1Nc1ccccc1 (centres undefined),106%,109%,124%,117%,112%,117%,103%,107%,–,103%,120%,99.8%,107%,–,104,104%,–,112%,119%,102%
